Screening results as filed in PubChem BioAssay.
tim10-1 inh: growth inhibitors of tim10-1 mutant yeast; S. cerevisiae tim10-1 ts strain growth, BacTiter-Glo, 24 h; inhibition, % at 20 µM; hit rate 2.2% among 330,000; AID 463190;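 active means inhibition of at least 40%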;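 further: mutant grown at 25 °C; 0% = DMSO wells with yeast and 100% = wells holding no yeast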
V-ATPase pHluor: regulators of yeast V-ATPase proton transport | S. cerevisiae, pHLuorin cytosolic pH fluorescence | response, % at 10 µM | hit rate 0.37% among 350,000 | AID 504577; in the data active means response mostly above about 7.3%, no sharp cut-off; inactive means mostly below about 5.4%; further: actives read high
tim23-1 inh: inhibits growth of tim23-1 mutant yeast; inhibition, % at 20 µM; hit rate 1.3% among 330,000; S. cerevisiae tim23-1 growth, BacTiter-Glo luminescence, 24 h; AID 463212;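 active means growth inhibition of the mutant yeast at or above 50%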;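 further: temperature-sensitive mutant grown at 25 °C; plate controls were DMSO-treated mutant yeast for no effect and medium wells lacking yeast for full effect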
PfHsp90 set2: inhibits growth of yeast expressing Plasmodium falciparum Hsp90. S. cerevisiae expressing PfHsp90, BacTiter-Glo ATP, 48 h; yeast lacking PDR1 and PDR3 efflux regulators. inhibition, % at 9.4 µM. hit rate 0.32% among 310,000. AID 504621;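 active means every replicate shows inhibition above about 80%, whatever the replicate mean, limit read from the data; inconclusive means mean inhibition reaches the set limit but some replicate falls short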;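 further: 0% = DMSO neutral controls and 100% = 20 µM radicicol positive controls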
TIM10 inh: TIM10 yeast growth inhibition; S. cerevisiae TIM10 strain growth, BacTiter-Glo luminescence, 24 h; hit rate 1.4% among 330,000; inhibition, % at 10 µM;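 active means inhibition of 40% or more at the single tested concentration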;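 further: wild-type TIM10 isogenic control strain grown at permissive 25 °C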
SKKanGAS inh: SKKanGAS growth inhibition | S. pyogenes SKKanGAS, kanamycin growth, BacTiter-Glo, 6 h | inhibition, % at 7.5 µM | hit rate 1.3% among 300,000 | AID 1662;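 active means mean replicate score, as percent of positive control median, at least 50; inconclusive means mean below 50 but one replicate at or above 50; inactive means mean and every replicate below 50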;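 further: strain carries kanamycin resistance gene driven by streptokinase promoter and grows in 40 µg/ml kanamycin; loss of luminescence reflects streptokinase promoter inhibition or plain growth inhibition; 0% = median of DMSO wells and 100% = positive control at its reference dose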
tim10-1 conf: confirmation of tim10-1 mutant yeast growth inhibitors. shares compounds with tim10-1 inh. S. cerevisiae tim10-1 ts strain growth, BacTiter-Glo, 24 h. inhibition, % at 20 µM. hit rate 56% among 7,400. AID 463213;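 active means inhibition of yeast growth at or above a set limit in either of two repeat tests at 20 µM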;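 further: tim10-1 mutant grown at permissive 25 °C to find synthetic lethal compounds; 0% = DMSO yeast wells and 100% = medium wells without yeast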
TIM10 conf: confirmation of TIM10 yeast growth inhibitors | shares compounds with TIM10 inh | AID 463215 | inhibition, % at 10 µM | hit rate 63% among 4,600 | S. cerevisiae tim10 strain growth, BacTiter-Glo luminescence, 24 h;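 active means inhibition of yeast growth at or above a set limit in either of two replicates at 10 µM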;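 further: this counterscreen used the strain with wild-type TIM10; 0% = yeast with DMSO and 100% = medium wells lacking yeast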
tim23-1 conf: confirmation of tim23-1 mutant yeast growth inhibitors. shares compounds with tim23-1 inh. S. cerevisiae tim23-1 growth, BacTiter-Glo luminescence, 24 h. inhibition, % at 20 µM. hit rate 83% among 4,400. AID 463218;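 active means inhibition above about 39% in either of two replicate wells at 20 µM, limit read from the data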;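 further: temperature-sensitive tim23-1 mutant grown at 25 °C; 0% = DMSO wells with yeast and 100% = medium wells without yeast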
* = called active by the depositor; ? = inconclusive; . = not tested or not shown. An excerpt weighted towards active compounds, which were near 4.6% of everything screened.

SMILES	tim10-1 inh	V-ATPase pHluor	tim23-1 inh	PfHsp90 set2	TIM10 inh	SKKanGAS inh	tim10-1 conf	tim23-1 conf	others
Cc1cc(N)ncc1[N+](=O)[O-]	.	-1.1	.	-2.3	.	.	.	.
Cn1c(NCc2cc(Br)ccc2O)nc2ccccc21	37.7	-2.0	6.5	.	7.0	-4.8	.	.
CC(C)c1ccc(NC2CCCN(C(=O)C3=NN(C)C(=O)CC3)C2)cc1 (stereo not drawn)	16.8	3.1	10.7	11.4	-13.2	1.4	.	.
CC(C)(C)c1ccc(NC(=O)N2CCCN(c3ccc([N+](=O)[O-])cn3)CC2)cc1	43.1*	-1.7	60.7*	5.8	43.1*	5.3	50.0*	56.7*	TIM10 conf=42.2*
CCc1cc2c(=O)oc(-c3ccc(Br)cc3)nc2s1	-0.4	-0.7	21.2	16.2	21.1	1.9	.	.
Cc1occc1C(=O)Nc1cccc([N+](=O)[O-])c1C	-7.6	0.9	8.1	10.2	-22.3	2.4	.	.
O=C(NC(=S)NCc1ccccc1)c1cccs1	50.7*	-3.7	61.5*	-0.5	34.7	14.4	43.4*	52.0*
CCCC(=O)Nc1nc(-c2ccc(Cl)s2)cs1	-25.1	-2.1	29.0	-21.5	-11.7	25.6	.	.
COc1cccc(Nc2ccc([N+](=O)[O-])c3nonc23)c1	57.2*	1.4	70.2*	-15.0	29.8	3.8	22.1	78.5*
O=C(c1ccccc1)c1c[nH]c2ccccc12	.	0.8	.	-14.2	.	1.1	.	.
Cc1cccc(C(=O)O/N=C(\N)c2ccccn2)c1	14.7	-0.1	29.9	31.6	22.8	1.6	.	.
O=C1CN(C(=O)COC(=O)c2ccc(Br)o2)c2ccccc2N1	6.2	-0.5	12.5	15.3	4.0	.	.	.
COc1ccc(Oc2nc(-c3ccncc3)nc3ccccc23)cc1	39.4	0.2	48.4	-32.5	31.7	1.1	.	.
CCOC(=O)n1c(=O)n(Cc2cccc(C)c2)c2ccccc21	51.0*	-1.2	58.8*	-38.7	35.1	5.7	40.5*	53.2*
CCOC(=O)C1CCN(S(=O)(=O)c2ccc(NC(=O)c3ccco3)cc2)CC1	69.4*	-3.9	65.0*	3.1	65.8*	3.6	62.1*	68.8*	TIM10 conf=55.0*
O=C(Nc1ccc(Nc2ccccc2)cc1)c1ccc(Cl)c([N+](=O)[O-])c1	45.7*	-0.5	73.3*	8.0	23.4	5.7	27.6	56.8*
Cc1ccnc(NC(=O)c2ccccc2[N+](=O)[O-])c1	15.2	3.8	11.7	12.4	0.0	-3.9	.	.
COc1ccc(CN2c3c(Br)cccc3C(=O)CS2(=O)=O)cc1	42.4*	-3.4	71.7*	-20.4	14.1	.	40.8*	59.9*
COc1ccc(N2C(=O)c3ccccc3C2=O)cc1	0.7	1.2	18.7	0.8	14.0	2.3	.	.
COc1ccc(O)c(C(=O)CC(=O)c2ccc(F)cc2)c1	-35.5	-1.2	32.6	-11.3	15.7	14.0	.	.
CCOc1cccc(-c2c(C(=O)N/N=C/c3cccs3)nnn2-c2nonc2N)c1	12.6	-6.1	9.8	-9.2	1.6	-11.7	.	.
CCCCNc1c(-c2ccc(SC(C)CC)cc2)nc2ccccn12 (stereo not drawn)	47.9*	-0.1	58.7*	40.9	45.0*	77.8*	54.8*	63.3*	TIM10 conf=34.5*
CC(C)(C)c1cc(NCCCn2ccnc2)n2ncc(-c3ccccc3)c2n1	50.6*	-1.2	60.2*	20.6	15.4	39.9	29.9*	59.3*
C#CCOCCOCCOCCNc1nc(N2CCN(C(=O)CCCCCCCCCCNC(=O)[C@H](CCCCN)n3cc(CCCC(=O)O)nn3)CC2)nc(N2CCN(C(=O)CCCCCCCCCCNC(=O)[C@H](CCCN=C(N)N)n3cc(C[C@@H](C)CC)nn3)CC2)n1	43.7*	-2.5	51.7*	18.3	10.9	3.5	38.0*	52.6*
CSc1cccc(NC(=O)/C=C/c2ccccc2)c1	29.7	-4.7	43.7	12.1	40.0	-5.6	.	.	TIM10 conf=16.4
SMILES	tim10-1 inh	V-ATPase pHluor	tim23-1 inh	PfHsp90 set2	TIM10 inh	SKKanGAS inh	tim10-1 conf	tim23-1 conf	others
COc1ccc(C(=O)c2c(C(F)(F)F)oc3c2C(=O)c2ccccc2C3=O)cc1	55.3*	0.8	78.5*	-44.5	50.6*	97.0*	52.2*	73.2*	TIM10 conf=75.9*
Cc1cc2c([nH]c3ccccc32)c2c1OC(C)(C)C=C2	63.1*	1.4	55.7*	17.8	22.7	39.3	49.2*	69.8*
Cc1ccc(C(=O)c2coc3c2C(=O)C(=O)c2ccccc2-3)cc1	93.4*	-1.3	85.3*	141.4*	96.6*	8.6	93.7*	94.8*	TIM10 conf=95.8*
CC(C)(C)NC(=O)C(c1ccc(Cl)cc1)N(Cc1ccco1)C(=O)CCl (stereo not drawn)	53.4*	0.7	51.3*	16.9	36.9	1.2	38.0*	48.5*
Cc1cccc(CCNC(=O)c2oc3c(C)c(C)ccc3c2C)n1	30.5	1.0	46.4	18.6	25.2	1.3	.	.
CC1C(=O)N2CCCc3cc(NC(=O)C(=O)NCc4ccccn4)cc1c32 (stereo not drawn)	-13.4	0.5	-12.6	.	7.8	0.0	.	.
O=C(c1ccc2c(c1)OCCO2)C1CCN(S(=O)(=O)c2ccc(F)cc2)CC1	42.9*	11.1	57.3*	-5.8	50.3*	.	42.3*	47.0*	TIM10 conf=39.7*
CC1CCC/C=C/C(=O)c2c(O)cc(O)cc2CC(=O)O1 (stereo not drawn)	54.5*	-3.6	53.3*	-22.4	40.0*	-1.2	49.1*	54.5*	TIM10 conf=50.8*
Cn1cnnc1Sc1ccc(/C=C/C(=O)c2ccc(O)cc2)cc1[N+](=O)[O-]	24.8	1.4	36.6	4.9	24.1	-2.9	.	.
O=C(Nc1ccncc1)Nc1cccc(C(F)(F)F)c1	7.0	-0.3	7.3	19.5	0.9	-10.3	.	.
C[C@@H]1CN([C@@H](C)CO)C(=O)c2cc(Br)cnc2O[C@H]1CN(C)Cc1cccc(C(=O)O)c1	.	0.3	.	.	.	.	.	.
CC(=O)Nc1cccc(C(=O)Nc2cc(C(F)(F)F)ccc2-n2cncn2)c1	.	1.7	.	.	.	.	.	.
CCOC(=O)C1CSc2[nH]c(=O)sc2C1c1ccccc1 (stereo not drawn)	40.0	-0.4	36.9	-7.0	21.2	1.8	16.2	.
